Screens from PubChem.
Pol eta inh-1: inhibitors of human DNA polymerase eta. Potency, µM (series often up to 114 µM), for inactives: top-dose activity change, negative = inhibition, usual class: inhibitors. 390,000 compounds, 1.2% hits. recombinant Pol eta, fluorescent DNA replication assay. Q9Y253; also: potency is read from the fitted curve at half-maximal effect; % is scaled to controls: 0 for no effect and ±100 for the full control effect
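Pol eta (10 nM) was preincubated with compounds for 15 min at room temperature, after which fluorescent replication substrate (50 nM final) was added to start the reaction. Fluorescence was read kinetically at 0 and 10 min.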
POLI inh: inhibitors of human DNA polymerase iota; Q9UNA4; Pol iota fluorescent replication assay, 10 min; Potency, µM (series often up to 115 µM), inactives show top-dose activity, negative = inhibition, most hits filed as inhibitors; 390,000 compounds, 1% hits; AID 588590; also: potency is read from the fitted curve at half-maximal effect
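Fluorescent replication assay read twice, at 0 min and 10 min after adding 50 nM (final) substrate. Enzyme (10 nM) and compounds were first incubated 15 min at room temperature; enzyme-free buffer wells were negative controls.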
Pol kappa inh-1: inhibitors of human DNA polymerase kappa. Q9UBT6. purified Pol kappa, fluorescent DNA synthesis assay, 10 min. Potency, µM (doses to about 107 µM), without a hit: top-dose activity, negative = inhibition, most hits filed as inhibitors. 400,000 compounds, 0.53% hits. AID 588579; also: potency is read from the fitted curve at half-maximal effect; % is scaled to controls: 0 for no effect and ±100 for the full control effect
Target sequence (Q9UBT6 whole entry, looked up): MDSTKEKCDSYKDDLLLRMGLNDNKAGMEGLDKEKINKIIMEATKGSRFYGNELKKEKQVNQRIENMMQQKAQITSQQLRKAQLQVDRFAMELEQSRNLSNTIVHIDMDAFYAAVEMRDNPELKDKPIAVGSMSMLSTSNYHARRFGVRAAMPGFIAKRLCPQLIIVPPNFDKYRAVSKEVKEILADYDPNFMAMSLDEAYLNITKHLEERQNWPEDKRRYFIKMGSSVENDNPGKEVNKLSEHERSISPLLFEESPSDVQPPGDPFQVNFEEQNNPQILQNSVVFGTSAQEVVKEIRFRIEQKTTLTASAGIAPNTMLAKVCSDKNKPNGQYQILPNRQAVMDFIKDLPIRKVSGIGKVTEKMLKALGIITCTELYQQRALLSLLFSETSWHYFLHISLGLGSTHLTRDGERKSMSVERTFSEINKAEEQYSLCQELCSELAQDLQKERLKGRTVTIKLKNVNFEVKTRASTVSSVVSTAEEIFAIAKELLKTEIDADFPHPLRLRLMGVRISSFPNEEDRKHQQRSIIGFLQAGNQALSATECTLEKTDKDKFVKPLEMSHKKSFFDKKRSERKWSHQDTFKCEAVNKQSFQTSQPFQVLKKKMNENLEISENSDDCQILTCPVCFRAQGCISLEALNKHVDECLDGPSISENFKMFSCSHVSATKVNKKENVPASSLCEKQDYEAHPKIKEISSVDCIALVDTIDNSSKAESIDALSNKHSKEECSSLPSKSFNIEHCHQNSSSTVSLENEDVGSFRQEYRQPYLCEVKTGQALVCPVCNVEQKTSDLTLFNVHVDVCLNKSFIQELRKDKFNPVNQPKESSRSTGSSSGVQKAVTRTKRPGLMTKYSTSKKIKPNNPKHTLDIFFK
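Readout: fluorescence, taken kinetically at 0 and 10 min. Conditions: 10 nM Pol kappa, 15 min RT compound preincubation, 50 nM substrate final. Controls: enzyme-free buffer wells.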
POLB inh: blocks human DNA polymerase beta activity | Pol beta primer extension/strand displacement, fluorescence kinetic | Potency, µM (top dose mostly 114 µM), for inactives: top-dose activity change, negative = inhibition, most hits filed as inhibitors | 340,000 compounds, 1.3% hits | AID 485314; also: potency is read from the fitted curve at half-maximal effect; % is scaled to controls: 0 for no effect and ±100 for the full control effect
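Pol beta (10 nM) was preincubated with compound for 15 min at room temperature. The reaction was then started with 50 nM substrate and read immediately and after a further 10 min at room temperature.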
FEN1 inhibitor: human FEN1 inhibition; Recombinant FEN1 flap cleavage, fluorescence, 15 min; Potency, µM (series often up to 114 µM), for inactives: at the top dose activity change, negative = inhibition, usual class: inhibitors; 390,000 compounds, 0.35% hits; also: potency is read from the fitted curve at half-maximal effect; % is scaled to controls: 0 for no effect and ±100 for the full control effect; nearly all actives have a fitted effect of over 65% in size
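Enzyme 10 nM, 15 min RT preincubation with compound; start with substrate 50 nM final; reads at 0 and 15 min; qHTS titration, four-parameter Hill fit.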
TDP1 inh: inhibitors of human tyrosyl-DNA phosphodiesterase TDP1 | Q9NUW8 | recombinant TDP1, AlphaScreen DNA substrate cleavage | Potency, µM (top dose mostly 130 µM), inactives show at the top dose activity change, negative = inhibition, usual class: inhibitors | 350,000 compounds, 0.28% hits | AID 485290; also: potency is read from the fitted curve at half-maximal effect; % is scaled to controls: 0 for no effect and ±100 for the full control effect; nearly all actives have a fitted effect of over 40% in size
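Compounds were preincubated with Tdp1 (1 nM final) for 15 min at room temperature before substrate (15 nM final) started a 5 min reaction; beads (10 ug/ml final) were then added for 10 min before AlphaScreen detection.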
PGK validate: validation of Trypanosoma brucei phosphoglycerate kinase inhibitors; TbPGK coupled GAPDH assay, Kinase-Glo luminescence; shares compounds with Pol kappa inh-1; 500 compounds, 79% hits; Potency, µM (highest dose often 57.5 µM), inactives show at the top dose activity change, negative = inhibition, usual class: inhibitors; also: potency is read from the fitted curve at half-maximal effect; % is scaled to controls: 0 for no effect and ±100 for the full control effect; nearly all actives have a fitted effect of over 65% in size
POLI cherry-pick: Human Pol iota inhibitor confirmatory assay; shares compounds with Pol kappa inh-1; Pol iota primer extension, TAMRA/BHQ fluorescence; Potency, µM, most hits filed as inhibitors; 1,500 compounds, 77% hits; also: potency is read from the fitted curve at half-maximal effect
GALK confirm: confirmation of human galactokinase (GALK) inhibitors | 150 compounds, 70% hits | AID 2015 | shares compounds with Pol eta inh-1 | purified GALK, Kinase-Glo ATP depletion luminescence | Potency, µM (series often up to 115 µM), for the others: top-dose activity, negative = inhibition, actives largely listed as inhibitors
Redox cycling: redox cycling activity in phenol red-HRP assay; AID 2035; 150 compounds, 40% hits; Phenol red-HRP H2O2 redox cycling, absorbance 600 nm; Potency, µM (top dose mostly 115 µM), for the others: at the highest dose activity change, negative = H2O2 signal, hits mostly inhibitors; shares compounds with Pol eta inh-1
HEK293 tox: reduces HEK-293 cell viability in GALK counter-screen | shares compounds with Pol eta inh-1 | HEK-293 viability, ATP luminescence (CellTiter-Glo), 24/48 h | Potency, µM (titrated, usually from 46.1 µM), for inactives: at the highest dose activity change, negative = cytotoxicity, hits mostly inhibitors | 170 compounds, 10% hits | AID 2547; also: potency is read from the fitted curve at half-maximal effect; % is scaled to controls: 0 for no effect and ±100 for the full control effect
Pol kappa inh-2: Pol kappa (human) inhibition, cherry-pick confirmation; shares compounds with Pol eta inh-1; purified Pol-kappa, fluorescent strand-displacement substrate; Potency, µM, actives largely listed as inhibitors; 920 compounds, 76% hits; AID 720501; also: potency is read from the fitted curve at half-maximal effect
Pol eta inh-2: confirmation of human DNA polymerase eta inhibitors; shares compounds with Pol eta inh-1; Pol eta primer extension, TAMRA/BHQ fluorescence, 10 min; Potency, µM, hits mostly inhibitors; 2,600 compounds, 64% hits; AID 720502; also: potency is read from the fitted curve at half-maximal effect
Starred values were filed as active, the others as inactive; u = inconclusive; x = not tested or not shown; [ ] = dose if it differs, or a comment. Rows were chosen to be rich in hits. Some 2.4% of all compounds tested hit in one or more screens of this group. Calls follow the shape of the dose curve; as a rule, active = well fitted curve in the direction sought with a large enough effect; inconclusive = small, poorly fitted or top-dose-only effect, or another doubt; inactive = no such curve, though single readings can be large; an effect the other way counts as inactive or inconclusive.

SMILES | Pol eta inh-1 | POLI inh | Pol kappa inh-1 | POLB inh | FEN1 inhibitor | TDP1 inh | POLI cherry-pick | Pol eta inh-2 | others
O=C(O)c1ccc(/C=N/NC(=O)c2cc(-c3ccc4c5c(cccc35)CC4)n[nH]2)cc1 | 25.1µM* | u | u | 28.2µM* | u | x | 59.7* | 37.9* | Pol kappa inh-2=11.9*
Cc1ccc(S(=O)(=O)c2nc(S(=O)(=O)c3ccc(C)cc3)c(NCCCOC(C)C)s2)cc1 | -17.7% | 22.6% | -23.8% | 7.3% | 2.5% | -4.7% | x | x
Fc1ccc(Nc2nc(SCc3ccccc3F)nc3ccccc23)cc1 | -25.9% | 19.4% | -2.3%[60.1 µM] | -16.6% | 8.8% | 4.4% | x | x
COc1ccccc1N(CC(=O)NCc1ccco1)S(=O)(=O)c1ccc(C)cc1 | 10µM* | 5.62µM* | 31.6µM* | 11.2µM* | u | x | 21.2* | 26.9* | PGK validate=16.3µM*;Pol kappa inh-2=10.6*
Cc1nc2ccccn2c1C(=O)N/N=C/c1ccc([N+](=O)[O-])cc1 | -14.6% | 21.6% | 4.9% | -0.4% | 16.8% | x | x | x
S=C(S)O[C@@H]1C[C@@H]2C[C@H]1[C@@H]1CCC[C@H]21 | x | x | -8.2%[19.4 µM] | x | x | 14.1%[56.1 µM] | x | x
Cc1cc(/C=C2\C(=O)NN(c3ccccc3)C2=O)c(C)n1-c1ccccc1O | -10.1% | -12.6% | -23.5% | 1.5% | 1.7% | x | x | x
CCc1ccccc1NC(=O)CSc1ccsc1[N+](=O)[O-] | 31.6µM* | 17.8µM* | u | 25.1µM* | -9.7% | 0.0% | u | 60.1*
C[n+]1cccc2cccc([O-])c21 | 22.4µM* | 1.58µM* | u | 28.2µM* | u | 39.8µM* | 23.8* | 42.6* | GALK confirm=23.7µM*;Redox cycling=11.9µM*;HEK293 tox=4.9%
Nn1c(SCC(=O)Nc2nc3ccccc3s2)nncc1=O | u | u | 0.4% | 29.1% | -3.0% | -12.7% | x | x
CC(=O)Nc1ccc(S(=O)(=O)O)c(OC(C)=O)c1 | -4.7% | u | -34.0% | x | -7.7% | x | x | x
COC(=O)c1ccccc1NC(=O)CCS(=O)(=O)c1ccc(Br)cc1 | 3.55µM* | -99.4% | 20µM* | 2.51µM* | u | x | 21.2* | 26.9* | PGK validate=u;Pol kappa inh-2=15*
CCOc1cccc(C=NNc2ccc(S(=O)(=O)Nc3ccccc3C(=O)O)cc2[N+](=O)[O-])c1O | -29.0% | 8.4% | 7.0% | x | -30.8% | 0.7% | x | x
Cc1ccc(NC(=O)Cn2nnc(C(=O)NCCc3ccccc3)c2N)cc1Cl | -19.7% | u | -15.4% | u | -7.6% | -12.6% | x | x
O=C(O)C1C2C=CC(CC2)C1C(=O)O (stereo not given) | 11.2µM* | u | u | 17.8µM* | -3.8% | 10µM* | x | u | PGK validate=11.6µM*;Pol kappa inh-2=29.9*
O=C(CCCN1C(=O)/C(=C\c2ccco2)SC1=S)Nc1ccc(O)cc1C(=O)O | 4.47µM* | 8.91µM* | 22.4µM* | u | 50.1µM* | 4.7% | 33.6* | 26.9*
COc1cc(/C=C2\SC(=O)N(Cc3ccc(F)cc3)C2=O)cc([N+](=O)[O-])c1O | 50.1µM* | -9.9% | 5.3% | 0.0% | u | 4.7% | 84.4* | 75.7* | Pol kappa inh-2=26.7*
CC(C)CNc1ncnc2oc(-c3ccco3)c(-c3ccco3)c12 | x | u | -39.5% | x | u | 7.1% | x | x
CCOc1ccc(Nc2ccc(N)c(S(=O)(=O)O)c2)cc1 | 11.2µM* | 11.2µM* | 31.6µM* | x | -29.5% | x | 75.2* | 37.9* | Pol kappa inh-2=75.2*
CC(=O)c1ccc(OCc2cn(CC(=O)c3ccc(O)cc3)nn2)c(C)c1 | -15.3% | x | x | x | x | x | x | x
O=C(NCCc1ccccc1)c1ccc(CSc2nc3ccncc3n2Cc2ccc(F)cc2)cc1 | -9.8% | 16.2% | 0.1% | 12.6% | -19.2% | 0.0% | x | x
COc1ccc(Br)c2c1-c1nc(NC(=O)c3cccc(C)c3)sc1C2 | -8.9% | u | -32.6% | 32.2% | u | 2.1% | x | x
CN1C(=O)C(C)(C)c2cc(S(=O)(=O)N3CCN(c4ccc(F)cc4)CC3)ccc21 | -17.7% | 22.3% | -5.4% | 16.8% | -16.1% | 2.1% | x | x
CCc1ccc(S(=O)(=O)/N=C2\C=C(Nc3cccc(C(=O)O)c3)C(=O)c3ccccc32)cc1 | 22.4µM* | 1.12µM* | -23.9% | u | -25.0% | x | 75.2* | 60.1*
O=c1oc2ccccc2c2oc3cc(O)c(O)cc3c12 | 4.47µM* | 3.16µM* | 5.01µM* | -110.5% | 44.7µM* | 8.1% | 21.2* | 21.3* | Pol kappa inh-2=67*
CCC(C)Sc1oc(-c2ccco2)nc1S(=O)(=O)c1ccc(Cl)cc1 (stereo not given) | -1.2% | u | 0.3% | 0.9% | 3.2% | -8.8% | x | x
O=C(Nc1ncc([N+](=O)[O-])s1)c1cccs1 | -9.7% | u | 4.3% | 33.0% | 6.3% | 1.2% | x | x
CCOc1ccc2nc(Cl)c(C3CC(c4ccc(OC)cc4)=NN3S(C)(=O)=O)cc2c1 (stereo not given) | u | u | u | 25.6% | 7.2% | 0.0% | u | 75.7* | Pol kappa inh-2=75.2*
O=C(Nc1nc2n(n1)C(c1ccccc1)C=C(c1ccccc1)N2)c1ccc(Cl)c([N+](=O)[O-])c1 (stereo not given) | u | 23.0% | -11.3% | -24.7% | 13.5% | 8.6% | x | x
O=C(O)c1ccc(NC2=C/C(=N/S(=O)(=O)c3ccccc3)c3ccccc3C2=O)cc1 | 8.91µM* | u | -10.9% | -24.4% | u | 9.2% | 18.9* | 21.3* | GALK confirm=u;Redox cycling=5.95µM*;HEK293 tox=11.2µM*
